Active and inactive are the calls of the source. A call without a number means that no potency is given here. Calls follow the shape of the dose curve; as a rule, active = well fitted activation curve with a large enough effect; inconclusive = small, poorly fitted or top-dose-only effect; inactive = no such curve, though single readings can be large or run the other way.
experiment: Confirmatory qHTS for Identification of Small Molecule Activators of Huntingtin-Antisense Promoter Activity; settings: HEK293 HTT-AS promoter firefly luciferase reporter, 24 h; series mostly up to 57.5 µM
Outline: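 Activity normalized between vehicle control (0%) and zero RLU (-100%) from firefly luminescence (Dual-Glo). Compounds, up to 57.5 uM final, incubated 24 h at 37C on HEK293 reporter cells plated 24 h earlier.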
Potency is read from the fitted curve at half-maximal effect.

Row | Structure (SMILES) | Potency
1 | CCN(C(=O)c1cc2c(s1)-c1ccccc1OC2)c1cccc(C(F)(F)F)c1 | inactive
2 | CSc1ncc(Cl)c(C(=O)Nc2ccc(S(=O)(=O)N3CCC(C)CC3)cc2)n1 | inactive
3 | COc1cc(NC(=O)CSc2nc3nc(C)c(Cc4ccc(C)cc4)c(C)n3n2)cc(OC)c1 | inactive
4 | Cc1ccc(Cn2c(=O)c3ccccc3n3c(-c4cccc(O)c4)nnc23)cc1 | inactive
5 | CSc1cccc(NC(=O)C2CCN(C(=O)c3cnn(-c4ccccc4)c3-n3cccc3)CC2)c1 | inactive
6 | O=C(Nc1cccc(Cl)c1)c1ccc(F)c(S(=O)(=O)N2CCC3(CC2)OCCO3)c1 | inactive
7 | CCc1cccc(NC(=O)CSc2nc3ccsc3c(=O)n2CC)c1 | inactive
8 | COc1ccc(C(=O)N2CCC(c3nc4ccccc4s3)CC2)cc1Cl | inactive
9 | COc1ccc(NC(=O)Cn2nc(-c3ccncc3)ccc2=O)cc1Cl | inactive
10 | Cc1cc(C)c(/C=C/c2onc(C)c2S(=O)(=O)N2CCC(C(=O)NCc3ccco3)CC2)c(C)c1 | inactive
11 | O=C(Nc1nc2cccc(-c3ccc(CN4CCS(=O)(=O)CC4)cc3)n2n1)C1CC1 | 8.49 µM (active)
12 | CC(=O)N1CCCc2cc(S(=O)(=O)N(C)CC(=O)Nc3cccc(Cl)c3C)ccc21 | inactive
13 | CCCCN1C(C(=O)c2ccccc2)=C(OC(=O)CC)c2ccccc2S1(=O)=O | inactive
14 | COc1ccc(CNC(=O)c2oc3c(c2C)-c2nn(Cc4ccccc4Cl)cc2CC3)cc1 | inactive
15 | Cc1oc(-c2ccc(C(=O)NCCCOC(C)C)cc2)nc1CS(=O)(=O)c1ccccc1 | inactive
16 | COc1ccc(NC(=O)CSc2nc(-c3ccco3)cc(C(F)(F)F)n2)cc1OC | inactive
17 | COc1cccc(CNC(=O)c2ccc(-c3nc(COc4ccccc4)c(C)o3)cc2)c1 | inactive
18 | Cc1cc(Nc2sc(C(=O)c3ccc(F)cc3)c(N)c2C(=O)Nc2ccc(F)cc2)ccc1Cl | inactive
19 | CCN(C(=O)c1oc2ccc(S(=O)(=O)N3CCCCCC3)cc2c1C)c1ccccc1 | inactive
20 | Cn1cnc(S(=O)(=O)N2CCC(C(=O)Nc3ccc(Cl)c(C(F)(F)F)c3)CC2)c1 | inactive

Row | Structure (SMILES) | Potency
21 | Cc1ccc(NC(=O)c2ccc(C)c(S(=O)(=O)N3CCCCCC3)c2)cc1 | inactive
22 | Cc1ccc(C)c(NC(=O)C(=O)NCC(c2cccnc2)N2CCN(c3ccc(F)cc3)CC2)c1 (centres undefined) | inactive
23 | CCOC(=O)c1cc(-c2ccccc2)n(-c2cccc(C(=O)Nc3cccc(F)c3)c2)c1C | inactive
24 | COc1ccc(Cl)cc1C1CC(=O)Nc2cc3c(cc21)OCCO3 (centres undefined) | inactive
25 | CCCOC(=O)c1cccc(NC(=O)c2c(-c3ccccc3Cl)noc2C)c1 | inactive
26 | CCOc1ccc(C(=O)Nc2ccc(S(=O)(=O)N3CCCCC3c3cccnc3)cc2)cc1 (centres undefined) | inactive
27 | Cc1nnc(N2CCC(C(=O)NCCc3ccccc3Cl)CC2)c2nn(-c3ccccc3)c(C)c12 | inactive
28 | CCc1ccc(NC(=O)C2CCCN2S(=O)(=O)c2ccc3c(c2)CCCC(=O)N3)cc1 (centres undefined) | inactive
29 | CCn1c(=O)n(CC)c2cc(N3CCCCC3)c(NC(=O)Nc3cc(Cl)ccc3OC)cc21 | inactive
30 | O=C(NCCCN1CCN(c2ccccc2)CC1)c1ccc2nc(CCc3ccccc3)oc2c1 | inactive
31 | O=C(NCc1ccc(F)cc1)C1CCN(C(=O)c2ccc(-n3ccc4ccccc43)s2)CC1 | inactive
32 | CCCCOc1cccc(C(=O)N(Cc2ccc(C)o2)c2ccccn2)c1 | inactive
33 | Cc1ccc(C(=O)Nc2nnc(SCc3cc(=O)c4c(C)ccc(C)c4[nH]3)s2)cc1 | inactive
34 | COc1ccccc1N1CCN(S(=O)(=O)c2ccc(F)c(C(=O)Nc3ccc(Cl)cc3C(F)(F)F)c2)CC1 | inactive
35 | Cc1ccc(NC(=O)c2cc(S(=O)(=O)N3CCc4ccccc43)ccc2F)cc1Cl | inactive
36 | COc1cc(CNc2ccc3[nH]c(=O)[nH]c3c2)cc(Br)c1OCc1ccc(F)cc1 | inactive
37 | CCOC(=O)c1cc(-c2ccccc2)n(CCC(=O)Nc2ccc(OC)c(Cl)c2)c1C | inactive
38 | CCOc1ccc(-n2ccnc2SCC(=O)Nc2ccc3c(c2)OCO3)cc1 | inactive
39 | CCOc1cccc(NC(=O)c2ccc(F)c(S(=O)(=O)N(CC)c3cccc(C)c3)c2)c1 | inactive

Reference: PubChem BioAssay AID1508622 (National Center for Advancing Translational Sciences (NCATS), 2021)
